# From paper PMC5540273 (PLoS ONE, 2017)
# Where “and” joins values, the source holds several entries; their conditions need not be identical. Equal values may be shown once. Read-outs that look alike come from different tables or passages of the source.
# Columns and labels:
# Conditions in all cases: n = 1
# CDK4 = test system: CDK4
# CDK5 = test system: CDK5
# CDK7 = test system: CDK7
# CDK8 = test system: CDK8
# CDK9 = test system: CDK9
# CDKL1 = test system: CDKL1
# CDKL2 = test system: CDKL2
# CDKL3 = test system: CDKL3
# CDKL5 = test system: CDKL5
# CHEK1 = test system: CHEK1
# [1] = concentration: 1 μM, replicates: in singlicate
# [2] = concentration: 1 μM,replicates: in singlicate, 1 µM
# 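Note: KINOMEscan kinase panel screen.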
smiles,measurement,setting,value
Cn1ccc2ncnc(Oc3ccc(NC(=O)Nc4ccccc4)cc3)c21,%Inh,CDK4; [1],0%
same,%Inh,CDK5; [1],0%
same,%Inh,CDK7; [1],13%
same,%Inh,CDK8; [1],12%
same,%Inh,CDK9; [1],9%
same,%Inh,CDKL1; [1],36%
same,%Inh,CDKL2; [1],2%
same,%Inh,CDKL3; [1],0%
same,%Inh,CDKL5; [1],17%
same,%Inh,CHEK1; [1],1%
Clc1cc(Cl)cc(Nc2ccnc(Nc3cc(Cl)cc(Cl)c3)n2)c1 [GSK175726],%Inh,CDK4; [1],11%
same,%Inh,CDK5; [1],0%
same,%Inh,CDK7; [1],5%
same,%Inh,CDK8; [1],0%
same,%Inh,CDK9; [1],13%
same,%Inh,CDKL1; [1],11%
same,%Inh,CDKL2; [1],32%
same,%Inh,CDKL3; [1],0%
same,%Inh,CDKL5; [1],0%
same,%Inh,CHEK1; [1],0%
O=c1cc(N2CCOCC2)nc2n(Cc3cccc(Cl)c3Cl)ccn12 [GSK2286295],%Inh,CDK4; [1],0%
same,%Inh,CDK5; [1],0%
same,%Inh,CDK7; [1],0%
same,%Inh,CDK8; [1],0%
same,%Inh,CDK9; [1],14%
same,%Inh,CDKL1; [1],0%
same,%Inh,CDKL2; [1],7%
same,%Inh,CDKL3; [1],0%
same,%Inh,CDKL5; [1],2%
same,%Inh,CHEK1; [1],0%
COc1cc2nccc(Nc3ccc(NC(=O)c4ccc(C)cc4)c(O)c3)c2cc1OC.Cl [GW440132],%Inh,CDK4; [1],35%
same,%Inh,CDK5; [1],0%
same,%Inh,CDK7; [1],75%
same,%Inh,CDK8; [1],33%
same,%Inh,CDK9; [1],0%
same,%Inh,CDKL1; [1],4%
same,%Inh,CDKL2; [1],13%
same,%Inh,CDKL3; [1],0%
same,%Inh,CDKL5; [1],0%
same,%Inh,CHEK1; [1],0%
Cc1cccc(-c2nc(C)cc(Nc3ccncc3)n2)n1 [GSK257997],%Inh,CDK4; [1],28%
same,%Inh,CDK5; [1],0%
same,%Inh,CDK7; [1],0%
same,%Inh,CDK8; [1],0%
same,%Inh,CDK9; [1],95.9%
same,%Inh,CDKL1; [1],3%
same,%Inh,CDKL2; [1],0%
same,%Inh,CDKL3; [1],0%
same,%Inh,CDKL5; [1],6%
same,%Inh,CHEK1; [1],0%
Cn1cncc1-c1ccc2ncnc(Nc3ccc(OCc4ccccc4)cc3)c2c1 [GW320571],%Inh,CDK4; [1],0%
same,%Inh,CDK5; [1],3%
same,%Inh,CDK7; [1],0%
same,%Inh,CDK8; [1],29%
same,%Inh,CDK9; [1],0%
same,%Inh,CDKL1; [1],0%
same,%Inh,CDKL2; [1],19%
same,%Inh,CDKL3; [1],0%
same,%Inh,CDKL5; [1],0%
same,%Inh,CHEK1; [1],15%
Cl.c1ccc(-c2n[nH]cc2-c2ccnc(-c3ccc(CN4CCOCC4)cc3)c2)nc1 [GW776245],%Inh,CDK4; [1],0%
same,%Inh,CDK5; [1],12%
same,%Inh,CDK7; [1],0%
same,%Inh,CDK8; [1],52%
same,%Inh,CDK9; [1],0%
same,%Inh,CDKL1; [1],59%
same,%Inh,CDKL2; [1],9%
same,%Inh,CDKL3; [1],6%
same,%Inh,CDKL5; [1],0%
same,%Inh,CHEK1; [1],0%
Cc1cccc(-c2cc(Nc3ccncc3)c3ccccc3n2)n1 [GSK223675],%Inh,CDK4; [1],0%
same,%Inh,CDK5; [1],0%
same,%Inh,CDK7; [1],0%
same,%Inh,CDK8; [1],0%
same,%Inh,CDK9; [1],4%
same,%Inh,CDKL1; [1],0%
same,%Inh,CDKL2; [1],5%
same,%Inh,CDKL3; [1],0%
same,%Inh,CDKL5; [1],1%
same,%Inh,CHEK1; [1],0%
CCn1c(-c2cccnc2O)nc2cnccc21 [SB-736715],%Inh,CDK4; [1],4%
same,%Inh,CDK5; [1],0%
same,%Inh,CDK7; [1],0%
same,%Inh,CDK8; [1],33%
same,%Inh,CDK9; [1],0%
same,%Inh,CDKL1; [1],13%
same,%Inh,CDKL2; [1],0%
same,%Inh,CDKL3; [1],10%
same,%Inh,CDKL5; [1],0%
same,%Inh,CHEK1; [1],0%
Cl.NC(=O)c1cccc(Nc2nccc(Nc3ccc(Oc4cccc(Cl)c4)c(Cl)c3)n2)c1 [GW659008],%Inh,CDK4; [1],48%
same,%Inh,CDK5; [1],0%
same,%Inh,CDK7; [1],0%
same,%Inh,CDK8; [1],28%
same,%Inh,CDK9; [1],0%
same,%Inh,CDKL1; [1],9%
same,%Inh,CDKL2; [1],23%
same,%Inh,CDKL3; [1],0%
same,%Inh,CDKL5; [1],0%
same,%Inh,CHEK1; [1],0%
COC(=O)c1c(-c2ccccc2)c2cc(C(=O)O)ccc2c(=O)n1Cc1ccccc1,%Inh,CDK4; [1],0%
same,%Inh,CDK5; [1],0%
same,%Inh,CDK7; [1],0%
same,%Inh,CDK8; [1],13%
same,%Inh,CDK9; [1],0%
same,%Inh,CDKL1; [1],0%
same,%Inh,CDKL2; [1],6%
same,%Inh,CDKL3; [1],4%
same,%Inh,CDKL5; [1],21%
same,%Inh,CHEK1; [1],0%
Cc1ccc(NC(=O)Nc2cccc(C(F)(F)F)c2)cc1 [GSK955403],%Inh,CDK4; 1 µM,0%
same,%Inh,CDK5; 1 µM,0%
same,%Inh,CDK7; 1 µM,12%
same,%Inh,CDK8; 1 µM,0%
same,%Inh,CDK9; 1 µM,0%
same,%Inh,CDKL1; 1 µM,14%
same,%Inh,CDKL2; 1 µM,0%
same,%Inh,CDKL3; 1 µM,4%
same,%Inh,CDKL5; 1 µM,0%
same,%Inh,CHEK1; 1 µM,5%
CCn1c(-c2ccccn2)nc2cnccc21 [SB-736398],%Inh,CDK4; [1],34%
same,%Inh,CDK5; [1],0%
same,%Inh,CDK7; [1],0%
same,%Inh,CDK8; [1],39%
same,%Inh,CDK9; [1],0%
same,%Inh,CDKL1; [1],9%
same,%Inh,CDKL2; [1],17%
same,%Inh,CDKL3; [1],0%
same,%Inh,CDKL5; [1],0%
same,%Inh,CHEK1; [1],0%
CSc1nn2c(=O)cc(N3CCOCC3)nc2n1Cc1cccc(C(F)(F)F)c1C [GSK2363608],%Inh,CDK4; [2],15% and 0%
same,%Inh,CDK5; [1],0%
same,%Inh,CDK7; [2],7% and 0%
same,%Inh,CDK8; [1],0%
same,%Inh,CDK9; [2],7% and 0%
same,%Inh,CDKL1; [1],0%
same,%Inh,CDKL2; [2],17% and 30%
same,%Inh,CDKL3; [1],0%
same,%Inh,CDKL5; [1],0%
same,%Inh,CHEK1; [2],4% and 11%
Cl.O=C(Nc1cccc(-c2nn3ncccc3c2-c2ccnc(Nc3cccnc3)n2)c1)c1c(F)cccc1F [GSK312879],%Inh,CDK4; [1],0%
same,%Inh,CDK5; [1],0%
same,%Inh,CDK7; [1],0%
same,%Inh,CDK8; [1],0%
same,%Inh,CDK9; [1],0%
same,%Inh,CDKL1; [1],1%
same,%Inh,CDKL2; [1],19%
same,%Inh,CDKL3; [1],0%
same,%Inh,CDKL5; [1],0%
same,%Inh,CHEK1; [1],12%
O=C(Nc1n[nH]c2cc(-c3cccc(F)c3F)ccc12)C1CC1 [SB-733894],%Inh,CDK4; [1],0%
same,%Inh,CDK5; [1],0%
same,%Inh,CDK7; [1],17%
same,%Inh,CDK8; [1],89%
same,%Inh,CDK9; [1],5%
same,%Inh,CDKL1; [1],37%
same,%Inh,CDKL2; [1],95%
same,%Inh,CDKL3; [1],48%
same,%Inh,CDKL5; [1],0%
same,%Inh,CHEK1; [1],3%
NC(=O)c1nnc2ccccc2c1N,%Inh,CDK4; [1],0%
same,%Inh,CDK5; [1],0%
same,%Inh,CDK7; [1],14%
same,%Inh,CDK8; [1],26%
same,%Inh,CDK9; [1],15%
same,%Inh,CDKL1; [1],44%
same,%Inh,CDKL2; [1],1%
same,%Inh,CDKL3; [1],17%
same,%Inh,CDKL5; [1],9%
same,%Inh,CHEK1; [1],0%
